Reference: PubChem BioAssay AID1159580 (chemical genetic matrix, 2015)
Hit rate of the full screen: of about 5,500 compounds, about 2,000 (36%) were called active. Not shown: some 18% with an inconclusive outcome. Cut-off read from the data, not from the text of the source: active = normalized growth mostly below about 0.91 (no sharp cut-off); inconclusive = no clear call, values can overlap the other calls; inactive = mostly above about 0.92. This is one part of the list.

Assay: chemical genetic growth profiling, strain panel (AID 1159580);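 note: tested at 20 µM; growth read once vehicle control cultures reached saturation at 30 °C; 1 = growth at the plate median or of vehicle wells; lower values mean less growth of the strain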
Conditions: growth OD
[1] = S. cerevisiae deletion strains, locus YAL013W, strain DEP1, active compounds read low
[2] = S. cerevisiae deletion strains, locus YBR229C, strain ROT2, active compounds read low
[3] = S. cerevisiae deletion strains, locus YCL061C, strain MRC1, active compounds read low
[4] = S. cerevisiae deletion strains, locus YDL101C, strain DUN1, active compounds read low
[5] = S. cerevisiae deletion strains, locus YDR150W, strain NUM1, active compounds read low
[6] = S. cerevisiae deletion strains, locus YEL061C, strain CIN8, active compounds read low
[7] = S. cerevisiae deletion strains, locus YGR078C, strain PAC10, active compounds read low
[8] = S. cerevisiae deletion strains, locus YHR030C, strain SLT2, active compounds read low
[9] = S. cerevisiae deletion strains, locus YHR087W, strain rtc3, active compounds read low
[10] = S. cerevisiae deletion strains, locus YJR043C, strain POL32, active compounds read low
[11] = S. cerevisiae deletion strains, locus YJR075W, strain HOC1, active compounds read low
[12] = S. cerevisiae deletion strains, locus YLR039C, strain RIC1, active compounds read low
[13] = S. cerevisiae deletion strains, locus YLR058C, strain SHM2 (second series), active compounds read low
[14] = S. cerevisiae deletion strains, locus YLR085C, strain ARP6, active compounds read low
[15] = S. cerevisiae deletion strains, locus YLR262C, strain YPT6, active compounds read low
[16] = S. cerevisiae deletion strains, locus YML094W, strain GIM5, active compounds read low
[17] = S. cerevisiae deletion strains, locus YMR219W, strain ESC1, active compounds read low
[18] = S. cerevisiae deletion strains, locus YMR263W, strain SAP30, active compounds read low
[19] = S. cerevisiae deletion strains, locus YNL153C, strain GIM3, active compounds read low
[20] = S. cerevisiae deletion strains, locus YNL298W, strain CLA4 (second series), active compounds read low
[21] = S. cerevisiae deletion strains, locus YNL322C, strain KRE1, active compounds read low
[22] = S. cerevisiae deletion strains, locus YNR030W, strain Alg12, active compounds read low
[23] = S. cerevisiae deletion strains, locus YPL055C, strain LGE1, active compounds read low
[24] = S. cerevisiae deletion strains, locus YPL241C, strain CIN2, active compounds read low
[25] = S. cerevisiae deletion strains, locus YPR135W, strain CTF4, active compounds read low
[26] = S. cerevisiae strains, strain wild type, active compounds read low
[27] = S. cerevisiae deletion strains, locus YGR229C, strain SMI1, active compounds read low
[28] = S. cerevisiae deletion strains, locus YKL190W, strain CNB1, active compounds read low
[29] = S. cerevisiae deletion strains, locus YOL006C, strain TOP1, active compounds read low
[30] = S. cerevisiae deletion strains, locus YDL134C, strain PPH21, active compounds read low
[31] = S. cerevisiae deletion strains, locus YNL128W, strain TEP1, active compounds read low
[32] = S. cerevisiae deletion strains, locus YJL187C, strain SWE1, active compounds read low

Measured: normalized growth

O=S(=O)(c1ccc(Cl)cc1)N1CCN(Cc2ccccc2)CC1
active: [15] 0.809
inactive: [1] 1.01 | [2] 0.99 | [3] 1.01 | [4] 0.985 | [5] 0.986 | [6] 0.958 | [7] 0.992 | [8] 0.856 | [9] 0.978 | [10] 1.01 | [11] 0.982 | [12] 0.846 | [13] 1 | [14] 0.985 | [16] 0.967 | [17] 0.994 | [18] 1.02 | [19] 1 | [20] 0.956 | [21] 0.998 | [22] 0.987 | [23] 0.972 | [24] 0.978 | [25] 0.923 | [26] 0.987

O=C(Cc1ccccc1)NC1CCN(S(=O)(=O)c2ccc(Cl)cc2)CC1
inactive: [1] 1.01 | [2] 1 | [3] 0.992 | [4] 1.01 | [5] 0.996 | [6] 1.01 | [7] 0.98 | [27] 0.992 | [8] 0.973 | [9] 1 | [10] 0.985 | [11] 0.962 | [28] 0.994 | [12] 1 | [13] 0.993 | [14] 1.01 | [15] 1.01 | [16] 1 | [17] 0.999 | [18] 0.992 | [19] 0.982 | [20] 1.03 | [21] 0.998 | [22] 1 | [29] 1.02 | [23] 0.986 | [24] 1.03 | [25] 0.971 | [26] 1.01

Cc1ccc(S(=O)(=O)N2CCCCCC2)cc1
inactive: [1] 0.98 | [2] 0.997 | [3] 0.997 | [4] 0.985 | [30] 0.999 | [5] 0.976 | [6] 1.01 | [7] 0.985 | [27] 0.988 | [8] 0.896 | [9] 1.03 | [10] 0.999 | [11] 0.998 | [12] 0.881 | [13] 0.998 | [14] 0.921 | [15] 0.928 | [16] 1.02 | [17] 0.983 | [18] 1 | [19] 0.987 | [20] 0.983 | [21] 0.972 | [22] 0.983 | [29] 0.961 | [23] 1.04 | [24] 0.984 | [25] 0.843 | [26] 1

Cc1ccc(S(=O)(=O)N2CCC(C(c3ccccc3)c3ccccc3)CC2)cc1
inactive: [1] 0.998 | [2] 0.989 | [3] 0.963 | [4] 0.975 | [5] 0.948 | [6] 0.994 | [7] 0.972 | [8] 0.971 | [9] 1.05 | [10] 1 | [11] 1 | [12] 0.97 | [13] 1.01 | [14] 0.989 | [15] 0.989 | [16] 1 | [17] 0.993 | [18] 0.994 | S. cerevisiae deletion strains, locus YMR307W, strain GAS1, active compounds read low 1.24 | [31] 0.969 | [19] 0.988 | [20] 0.971 | [21] 0.999 | [22] 1.01 | [23] 1.06 | [24] 0.986 | [25] 0.986 | [26] 0.974

CC(=O)Nc1ccc(S(=O)(=O)NCCCN2CCN(Cc3ccccc3)CC2)cc1Cl
inactive: [1] 0.993 | [2] 1.01 | [3] 0.999 | [4] 0.952 | [5] 0.924 | [6] 1.04 | [7] 0.983 | [8] 1.03 | [9] 1.02 | [32] 1.01 | [10] 0.992 | [11] 1.01 | [28] 0.993 | [12] 0.992 | [13] 1.01 | [14] 1.02 | [15] 1 | [16] 1.01 | [17] 0.996 | [18] 0.944 | [31] 0.986 | [19] 0.994 | [20] 0.969 | [21] 0.999 | [22] 0.99 | [29] 1.02 | [23] 0.915 | [24] 1 | [25] 0.926

Cc1ccc(S(=O)(=O)N2CCN(CCOc3ccccc3)CC2)cc1
active: [15] 0.701
inactive: [1] 1 | [2] 0.994 | [3] 0.982 | [4] 0.992 | [30] 1 | [5] 0.961 | [6] 0.972 | [7] 0.993 | [27] 0.99 | [8] 0.896 | [9] 0.995 | [32] 0.995 | [10] 1 | [11] 0.984 | [12] 0.828 | [13] 0.987 | [14] 0.966 | [16] 0.944 | [17] 0.985 | [31] 0.997 | [19] 0.989 | [20] 0.96 | [21] 0.997 | [22] 0.967 | [23] 0.953 | [24] 0.982 | [25] 0.99
